Experimental data as given in PubChem BioAssay AID652071 (NMMLSC, 2013).
A number with no mark means an inactive call. The rule behind the calls is not given here.

Test: yeast cytosolic pH changes via V-ATPase – S. cerevisiae, pHLuorin, powder set 4, dose response (AID 652071)
Settings: S. cerevisiae pHLuorin cytosolic pH fluorescence; series mostly up to 100 µM; response change, sign ambiguous: at the top concentration
In the case of `CC(=O)N1CCN(c2ccccc2NC(=O)c2cccc(Br)n2)CC1`, the “response change, sign ambiguous” value was 32.9%.
In the case of `CS(=O)(=O)c1cccc(C(=O)N2CCN(c3nc4ccc(F)cc4s3)CC2)c1`, the “response change, sign ambiguous” value was -19.9%.
With `CN1CCN(c2ccccc2NC(=O)c2ccc(C(F)(F)F)o2)CC1` the “response change, sign ambiguous” value was -7.3%.
For `Cc1ccc(C(=O)Nc2ccccc2N2CCN(C)CC2)o1`, the “response change, sign ambiguous” value was -17.8%.
In the case of `O=C(Nc1ccccc1N1CCCCC1)c1cccc(C(F)(F)F)c1`, the “response change, sign ambiguous” value was -0.38%.
For `O=C(Nc1ccccc1N1CCCCC1)c1ccc(-c2ccccc2)o1`, the “response change, sign ambiguous” value was 4.4%.
With `CN1CCN(c2ccccc2NC(=O)c2cccc(CS(C)(=O)=O)c2)CC1` the “response change, sign ambiguous” value was -10.9%.
For `CC(=O)N1CCN(c2ccccc2NC(=O)c2occc2-c2ccccc2)CC1`, the “response change, sign ambiguous” value was 42.4%.
For `N#Cc1cccc(C(=O)Nc2ccccc2N2CCCCC2)c1`, the “response change, sign ambiguous” value was -29.4%.
In the case of `COCc1cccc(C(=O)Nc2ccccc2N2CCN(C)CC2)c1`, the “response change, sign ambiguous” value was 6.5%.
For `CN1CCN(c2ccccc2NC(=O)c2ccc(-c3ccccc3)o2)CC1`, the “response change, sign ambiguous” value was 76.2%.
In the case of `O=C(c1ccc(Cl)o1)N1CCN(c2nc3ccc(F)cc3s2)CC1`, the “response change, sign ambiguous” value was -3.92%.
For `CC(=O)N1CCN(c2ccccc2NC(=O)c2cccc(S(=O)(=O)N(C)C)c2)CC1`, the “response change, sign ambiguous” value was 8.75%.
For `Cc1ccc(C(=O)Nc2ccccc2N2CCCCC2)o1`, the “response change, sign ambiguous” value was -65.7%.
In the case of `CS(=O)(=O)Cc1cccc(C(=O)Nc2ccccc2N2CCCCC2)c1`, the “response change, sign ambiguous” value was 7.01%.
For `CC(=O)N1CCN(c2ccccc2NC(=O)c2ccc(CN(C)C)o2)CC1`, the “response change, sign ambiguous” value was -7.44%.
With `CC(=O)N1CCN(c2ccccc2NC(=O)c2ccc(-c3ccccc3)o2)CC1` the “response change, sign ambiguous” value was -14.9%.
With `CC(=O)N1CCN(c2ccccc2NC(=O)c2cncc(Cl)n2)CC1` the “response change, sign ambiguous” value was -21.5%.
In the case of `CN1CCN(c2ccccc2NC(=O)c2cc(Cl)ccn2)CC1`, the “response change, sign ambiguous” value was 12.5%.
In the case of `CC(=O)N1CCN(c2ccccc2NC(=O)c2ccc(Br)o2)CC1`, the “response change, sign ambiguous” value was 15%.
For `COCc1ccc(C(=O)Nc2ccccc2N2CCN(C)CC2)o1`, the “response change, sign ambiguous” value was 17.8%.
With `CC(=O)N1CCN(c2ccccc2NC(=O)c2ccc(S(C)(=O)=O)o2)CC1` the “response change, sign ambiguous” value was -31.2%.
With `CC(=O)N1CCN(c2ccccc2NC(=O)c2cccc(CN(C)C)c2)CC1` the “response change, sign ambiguous” value was 11.7%.
For `CN1CCN(c2ccccc2NC(=O)c2ccc(C(C)(C)C)o2)CC1`, the “response change, sign ambiguous” value was -20.7%.
For `O=C(Nc1ccccc1N1CCCCC1)c1cc(C(F)(F)F)ccn1`, the “response change, sign ambiguous” value was 2.55%.
In the case of `CN1CCN(c2ccccc2NC(=O)c2ccc(Cl)o2)CC1`, the “response change, sign ambiguous” value was 12%.
For `O=C(Nc1ccccc1N1CCCCC1)c1cc(Cl)ccn1`, the “response change, sign ambiguous” value was -24.7%.
For `O=C(Nc1ccccc1N1CCCCC1)c1cccc(Br)n1`, the “response change, sign ambiguous” value was -14.9%.
With `N#CCc1cccc(C(=O)Nc2ccccc2N2CCOCC2)c1` the “response change, sign ambiguous” value was 12%.
In the case of `O=C(Nc1ccccc1N1CCCCC1)c1occc1-c1ccccc1`, the “response change, sign ambiguous” value was -82.7%.
For `CN1CCN(c2ccccc2NC(=O)c2cc(C#N)ccn2)CC1`, the “response change, sign ambiguous” value was 11.9%.
For `CN1CCN(c2ccccc2NC(=O)c2cccc(S(=O)(=O)N(C)C)c2)CC1`, the “response change, sign ambiguous” value was 14.1%.
In the case of `CC(=O)N1CCN(c2ccccc2NC(=O)c2cccc(C(F)(F)F)c2)CC1`, the “response change, sign ambiguous” value was 4.04%.
For `CN(C)C(=O)c1cccc(C(=O)Nc2ccccc2N2CCCCC2)c1`, the “response change, sign ambiguous” value was -8.64%.
With `CC(=O)N1CCN(c2ccccc2NC(=O)c2cccc(C(=O)N(C)C)c2)CC1` the “response change, sign ambiguous” value was 24.7%.
